# TRPV1 potentiator – enhances activation of the human vanilloid receptor TRPV1; Q8NER1; TRPV1-expressing cells, Fluo-8 calcium influx, capsaicin EC20 potentiation; potentiation, % at 8.33 µM; actives 0.02% (n = 320,000); AID 540277; in the data active = potentiation above about 80%; inconclusive = between about 30% and that limit
#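 TRPV1-expressing cells were cultured overnight at 35.5C and loaded with Fluo-8 calcium dye for 40 to 90 min at room temperature. After a 10 s baseline, compound was added and calcium influx was read kinetically for 3 min (ex 480/em 520 nm).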
# gsp ag – agonists of gsp mutant (McCune-Albright syndrome). gsp mutant cells, cAMP HTRF, 30 min. Potency, µM (top dose mostly 76.9 µM), hits mostly activators. actives 0.13% (n = 340,000); active = well fitted activation curve with a large enough effect; inconclusive = small, poorly fitted or top-dose-only effect, or another doubt; inactive = no such curve, though single readings can be large or run the other way; cell line not stated here;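 also: phosphodiesterase inhibitor Ro 20-1724 added with compounds to block cAMP breakdown; nearly all actives have a fitted effect of over 60% in size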
#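 Cells in DMEM/10% FBS with G418 were pretreated with compounds in DMSO plus […] (300 uM stock) for 30 min at 37C. cAMP was measured by HTRF (cAMP-d2 plus anti-cAMP antibody-K) after 30 min at room temperature.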
# TRPV1 agonist – agonists of human vanilloid receptor 1 (TRPV1). TRPV1-expressing cells, Fluo-8 calcium influx, agonist mode. activation, % at 8.33 µM. actives 0.19% (n = 320,000). AID 540275; in the data active = activation above about 80%; inconclusive = between about 30% and that limit
#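 Fluo-8 calcium influx in TRPV1-expressing cells, kinetic read (ex 480/em 520 nm). Compound added and read 3 min for agonist activity, followed by capsaicin at EC20 final and 2 min further read for enhancement.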
# gsp antag – antagonists of gsp mutant (McCune-Albright syndrome); gsp-mutant cells, cAMP HTRF, 30 min; Potency, µM (highest dose often 76.9 µM), most hits filed as inhibitors; actives 0.4% (n = 340,000); calls by dose curve; cell line not stated here;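 also: intracellular cAMP measured with PDE inhibitor Ro 20-1724 present during compound exposure; nearly all actives have a fitted effect of over 65% in size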
#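 Cells, 2000/well, grown 16–24 h in DMEM 10% FBS with 0.5 mg/ml G418, then compounds plus […] (300 uM addition stock), 30 min at 37C. cAMP read by HTRF (cAMP-d2 and anti-cAMP antibody-K in lysis buffer) after 30 min RT.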
# RXFP1 agonist – RXFP1 (human) receptor agonism | HEK293T-RXFP1 cAMP TR-FRET, 30 min; response scale: percent of porcine relaxin response, buffer zero | Potency, µM (titrated, usually from 57.5 µM), usual class: activators | Q9HBX9 | actives 0.3% (n = 370,000); active = well fitted activation curve with a large enough effect; inconclusive = small, poorly fitted or top-dose-only effect; also: nearly all actives have a fitted effect of over 60% in size
# Target sequence (Q9HBX9 whole entry, looked up): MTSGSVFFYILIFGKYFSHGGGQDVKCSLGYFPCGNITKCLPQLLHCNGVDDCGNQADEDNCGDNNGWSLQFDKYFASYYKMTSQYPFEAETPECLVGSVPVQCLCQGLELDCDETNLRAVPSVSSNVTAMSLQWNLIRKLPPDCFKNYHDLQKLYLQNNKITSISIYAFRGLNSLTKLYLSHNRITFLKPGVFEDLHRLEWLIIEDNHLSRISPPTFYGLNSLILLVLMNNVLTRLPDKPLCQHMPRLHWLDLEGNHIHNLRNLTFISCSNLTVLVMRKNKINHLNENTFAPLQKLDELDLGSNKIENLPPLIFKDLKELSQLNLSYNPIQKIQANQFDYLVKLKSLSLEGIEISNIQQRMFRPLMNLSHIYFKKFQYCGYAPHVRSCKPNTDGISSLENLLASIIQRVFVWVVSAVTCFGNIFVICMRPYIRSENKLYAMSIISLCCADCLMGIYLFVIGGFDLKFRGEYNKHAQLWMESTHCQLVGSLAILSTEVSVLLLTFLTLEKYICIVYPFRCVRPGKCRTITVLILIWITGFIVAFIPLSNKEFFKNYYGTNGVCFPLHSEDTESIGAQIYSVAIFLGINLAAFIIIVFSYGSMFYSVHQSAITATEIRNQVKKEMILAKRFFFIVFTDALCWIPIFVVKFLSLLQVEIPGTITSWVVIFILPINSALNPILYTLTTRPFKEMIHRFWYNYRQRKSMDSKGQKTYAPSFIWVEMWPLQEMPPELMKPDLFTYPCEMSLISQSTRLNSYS
#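 HEK293 cells stably expressing RXFP1, treated 30 min at 37C with compounds plus PDE4 inhibitor Ro 20174; cAMP measured by HTRF TR-FRET. Normalized to buffer and 29 nM porcine relaxin; EC50 by Hill fit.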
# RXFP1 antagonist – blocks the human relaxin receptor RXFP1. activity change, negative = inhibition, % at 57.5 µM. HEK293-RXFP1, relaxin-stimulated cAMP HTRF, 30 min; stronger effect = lower value. AID 1259400. Q9HBX9. actives 0.59% (n = 350,000);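 active = activity change of -60% or lower, but not beyond a set lower limit; inconclusive = change between -60% and -40%, or beyond the set limit; inactive = change above -40%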
# Numbers stand for hits; - = inactive; ? = inconclusive; . = no result given; [ ] = dose if it differs, or a comment. Compounds with a hit are over-represented: about 1.1% of the library has one in this group of screens.
SMILES,TRPV1 potentiator,gsp ag,TRPV1 agonist,gsp antag,RXFP1 agonist,RXFP1 antagonist
Nc1ccc2[nH]c(=S)[nH]c2c1,.,-,.,-,.,-
COc1cccc(CNC(=O)CCCn2ccc3cc(S(=O)(=O)N4CCCC4)ccc32)c1,-,-,?,-,-,-
O=[N+]([O-])c1cccc(NC(=S)N2CCc3ccccc32)c1,-,-,-,-,-,-
Cc1nc(NC(=O)CSc2nnc(C3CC3)n2N)c(Cl)cc1Cl,.,-,.,-,.,-
CC/C(=N/O)C(=O)c1ccc(Br)cc1,-,-[15.4 µM],-,-,-,-88
COc1cccc(-n2c(-c3ccc(C)cc3)cc3c2CC(C)(C)CC3=O)c1,.,.,.,.,-,-
CCOc1cc(/C=C(\C#N)C(=O)Nc2cccc(C(=O)O)c2)cc(Br)c1OC(=O)c1ccc(OC)cc1,-,-,?,-,-,-89
Cc1ccc2[nH]c(=O)c(CN(CCCN(C)C)C(=O)Nc3ccc(F)cc3)cc2c1,-,-[15.4 µM],-,7.1µM,-,-
O=C(N/N=C/C=C/c1ccco1)c1ccccc1Cl,-,?,-,-,-,-81.7
CCOCCCNC(=O)c1ccc2c(=O)n(CCCOCC)c(=S)[nH]c2c1,-,-[15.4 µM],-,-,-,-
COc1cccc2cc(-c3nc4sc(C(=O)Nc5ccc(F)cc5F)c(C)c4c(=O)[nH]3)c(=O)oc12,.,.,.,.,-,-
C/C(=N/OC(=O)c1ccc(C)cc1)C(=O)c1ccc(Br)cc1,-,-,-,-,-,-
Cc1cc(C)nc(N/N=C/C2=C(N3CCOCC3)C(=C/c3ccccc3)/CC2)n1,-,-,-,28µM,-,-
O=C1CCSC2(C(=O)N(Cc3ccc(F)cc3)c3ccccc32)N1c1ccc(Cl)cc1 (stereo not given),.,.,.,.,-,-79
Cc1cccc(CN2CCC(C(=O)Nc3cccc(-c4cccc(F)c4)c3)CC2)n1,-,-,-,-,-,?
O=C(/C=C/c1cc(Br)ccc1F)Nc1cccnc1,-,-,80,-,-,-
O=C(NCc1n[nH]c(=S)n1-c1cccc(Cl)c1)c1ccc(S(=O)(=O)N2CCCC2)cc1,-,-,-,-,-,-
COc1ccc(Br)cc1CN(C)C(=O)CNC(=O)c1ccc2ccccc2c1,-,-[15.4 µM],-,32µM,-,-
COc1ccc(OC)c(C2C(C(=O)Nc3nc4ccccc4s3)=C(C)NC3=C2C(=O)CCC3)c1 (stereo not given),-,-,-,32µM,-,-
Cc1ccccc1OCC(=O)NNC(=O)C1CCN(c2ncnc3sc(C)c(C)c23)CC1,-,-,-,35µM,-,-68
CC(=O)c1cccc(NC(=O)N2CCC(NC(=O)C3CCCCC3)CC2)c1,-,-[15.4 µM],?,-,-,-
OCCN(CCO)c1ccc(C(c2ccccc2Cl)c2ccc(N(CCO)CCO)cc2Cl)c(Cl)c1,-,-,-,?,-,-60
O=C(CCSCc1ccc(Cl)cc1)NCc1cccnc1,-,-[15.4 µM],81,-,-,-
CCCOC(=O)CSC1=C(C#N)C(c2ccccc2OCC)C(C#N)C(=O)N1 (stereo not given),-,-,-,-,-,-
COc1cc(/C=C2\Oc3cc(O)ccc3C2=O)ccc1O,-,28µM,-,-,-,-
SMILES,TRPV1 potentiator,gsp ag,TRPV1 agonist,gsp antag,RXFP1 agonist,RXFP1 antagonist
CCCC(=O)Nc1ncnc2c1ncn2[C@@H]1O[C@@H]2COP(=O)(O)O[C@H]2[C@H]1OC(=O)CCC,-,.,-,-,0.16µM,.
CCCCC(=O)NC(c1ccc(Cl)cc1Cl)c1ccc2cccnc2c1O (stereo not given),-,-,-,-,-,-
COc1ccc(Nc2ncnc3c2oc2ccccc23)cc1,-,-,93,-,-,-
O=C1C=C(c2ccc3cc[nH]c3c2)C[C@@H](c2ccc3c(c2)OCO3)C1,-,-,-,-,-,.
COc1ccc(N(C(=O)c2ccc(Cl)cc2)S(=O)(=O)c2ccc(C)cc2)cc1,.,.,.,.,-,-
CCOc1ccc(/C=C(\C#N)C(=O)c2c(C)[nH]c3ccccc23)cc1OC,-,-[15.4 µM],-,?,-,-62.6
Cc1cccc(C)c1NC(=O)C(C)NCc1cccs1 (stereo not given),.,-,.,.,.,-
COc1ccc(-n2c(=S)[nH]c3cc(C(=O)Nc4ccc(F)cc4)ccc3c2=O)c(OC)c1,-,-,?,40µM,-,?
Cc1cc(NC(=O)CSc2nnc3ccc(-c4ccc(F)cc4)nn23)no1,-,-[15.4 µM],-,-,-,-
O=C(NCC(=O)N1CCN(S(=O)(=O)c2ccc3c(c2)OCCO3)CC1)c1ccccc1Cl,-,-,-,-,-,-
CCC(=O)N1CCc2cc(Br)cc(S(=O)(=O)N3CCCC(C(=O)Nc4ccc(C)c(F)c4)C3)c21 (stereo not given),.,.,.,.,-,.
O=C(NCC1CCCO1)c1ccc(-c2ccccc2Cl)o1 (stereo not given),-,-,?,-,-,-
O=C(O)c1ccc2nc(-c3ccco3)c(-c3ccco3)nc2c1,-,3.5µM,-,-,-,?
CCCCOc1ccc(C(=O)NCc2nnnn2-c2ccc(C)c(C)c2)cc1,.,.,.,.,-,-
Cc1cc(-c2c(C)[nH]n(-c3ccc(Cl)cc3)c2=O)n(-c2ccc(Cl)cc2)n1,-,-,-,32µM,-,-
O=C(CCn1c(=O)c2cccn2c2cccnc21)NCc1ccc(F)cc1,.,.,.,.,-,-
O=C(COC(=O)C1CCCC1)Nc1cccc(Cl)c1Cl,.,-,.,-,.,-74
N#CCC(=O)Nc1ccc(C(=O)OCC(=O)Nc2cccc(C(F)(F)F)c2)cc1,-,-[15.4 µM],-,-,-,-
CN(C)S(=O)(=O)c1ccc2c(c1)/C(=C/c1cc3c([nH]1)CCCC3)C(=O)N2,-,.,?,10µM,-,.
O=C1N=C(N2CCOCC2)S/C1=C\c1ccc(-c2ccccc2Cl)o1,-,-[15.4 µM],?,-,-,-
O=C(c1ccc2c(c1)N(Cc1ccccc1)C(=O)c1ccccc1S2)N1CCCC1,-,-,-,?,-,-
COc1cc(-c2nnc(SCCOc3ccc(Cl)cc3C)o2)cc(OC)c1OC,.,.,.,.,-,-
CCCCCCCCOC(=O)CCc1c(C)[nH]c(=S)[nH]c1=O,-,-,?,-,-,-70
O=C(C1CCC(CNS(=O)(=O)c2cccs2)CC1)N1CCN(c2ccc(F)cc2)CC1 (stereo not given),-,-,-,35µM,-,-
O=C(O)[C@H](O)c1ccccc1,.,.,.,.,.,-
O=C(CN(c1ccc(Br)cc1)S(=O)(=O)c1ccc(Cl)c([N+](=O)[O-])c1)NCCc1ccccc1,-,-[15.4 µM],-,-,-,-
CC1CCc2cc(F)ccc2N1C(=O)CSc1nnc2c(n1)[nH]c1ccccc12 (stereo not given),-,-[15.4 µM],-,-,-,-62
CC(C)C(=O)N1CCCCCCN1C(=O)C(C)C,.,-,.,.,.,-

# Screens as filed in PubChem.
